These compounds were tested on EGFR. Conditions: concentration: 1 μM, replicates: in singlicate; n = 1.
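Further: KINOMEscan kinase panel screen.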

Row | Compound | %Inh [%]
1 | O=C(Nc1n[nH]c2nc(-c3cccc(O)c3)ccc12)C1CC1 [SB-711805] | 5
2 | CN(c1ccc(NC(=O)Nc2cccc(Cl)c2)cc1)c1ccnc(N)n1.Cl [GW830707] | 10
3 | CC(=O)Nc1cn2nc(Oc3cccc(NC(=O)c4cccc(C(F)(F)F)c4)c3)ccc2n1 | 58
4 | COc1ccc(C)c(Nc2ccnc(Nc3ccc(-c4cnc[nH]4)cc3)n2)c1.Cl [GW784041] | 28
5 | Cl.Cl.NC(CNC(=O)c1cc(Br)c(-c2ccnc3[nH]ccc23)s1)c1ccccc1 (stereo not drawn) [GSK1322949] | 17

What follows are compounds tested on EIF2AK1. Conditions: concentration: 1 μM, replicates: in singlicate; n = 1.

Row | Compound | %Inh [%]
6 | Nc1ncc(-c2ccc3nccc(-c4ccncc4)c3c2)cc1S(=O)(=O)N1CCCCC1 [GSK1693850] | 0
7 | COc1cccc(CC(=O)N2CCc3cc(-c4cn(C)c5ncnc(N)c45)ccc32)c1 [GSK2608899] | 87
8 | CC(C)NCC(Cc1ccccc1)NC(=O)c1cc(Br)c(-c2ccnc3[nH]ccc23)s1.Cl.Cl (stereo not drawn) [GSK1383281] | 0
9 | Nc1ncc(-c2cn[nH]c2)c2scc(-c3ccc4c(c3)CCN4C(=O)Cc3ccccc3)c12 [GSK2593067] | 48
10 | Cc1cccc(Nc2nc(NCCN)ncc2C(N)=O)c1 [GSK1292139] | 0
11 | CC(C)c1nc(-c2cccc(NS(=O)(=O)c3c(F)cccc3F)c2)c(-c2ccnc(Nc3ccc(N4CCOCC4)nc3)n2)s1.Cl [GSK1723980] | 66
12 | Cc1ccc(-c2ccc3occ(-c4ccc(S(C)=O)cc4)c3c2)nn1 (stereo not drawn) | 0

Source: paper PMC5540273 (PLoS ONE, 2017)
